Measured values as given in PubChem BioAssay AID1159580 (chemical genetic matrix, 2015).
Screen size: about 5,500 compounds; about 2,000 (36%) were called active. Not shown: some 18% with an inconclusive outcome. Cut-off read from the data, not from the text of the source: active = normalized growth mostly below about 0.91 (no sharp cut-off); inconclusive = no clear call, values can overlap the other calls; inactive = mostly above about 0.92. The list shows a part of the results.

Experiment: chemical genetic growth profiling, strain panel (AID 1159580);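 note: tested at 20 µM; growth read once vehicle control cultures reached saturation at 30 °C; 1 = growth at the plate median or of vehicle wells; lower values mean less growth of the strain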
Conditions: S. cerevisiae deletion strains, growth OD
[1] = locus YGR078C, strain PAC10, hits give low values
[2] = locus YMR263W, strain SAP30, hits give low values
[3] = locus YNL128W, strain TEP1, hits give low values
[4] = locus YPL055C, strain LGE1, hits give low values
[5] = locus YPL241C, strain CIN2, hits give low values

Measured: normalized growth

N#CC(C#N)=CNc1cccc(N)n1
inactive: locus YAL013W, strain DEP1, hits give low values 0.995 | locus YBR229C, strain ROT2, hits give low values 1.01 | locus YCL061C, strain MRC1, hits give low values 1.04 | locus YDL101C, strain DUN1, hits give low values 1.05 | locus YDL134C, strain PPH21, hits give low values 1.01 | locus YDR150W, strain NUM1, hits give low values 1.07 | locus YEL061C, strain CIN8, hits give low values 1 | [1] 1.02 | locus YGR229C, strain SMI1, hits give low values 1.02 | locus YHR030C, strain SLT2, hits give low values 1.05 | locus YHR087W, strain rtc3, hits give low values 0.968 | locus YJR043C, strain POL32, hits give low values 1.03 | locus YJR075W, strain HOC1, hits give low values 1.05 | locus YLR039C, strain RIC1, hits give low values 1.05 | locus YLR058C, strain SHM2 (second series), hits give low values 0.992 | locus YLR085C, strain ARP6, hits give low values 1.03 | locus YLR262C, strain YPT6, hits give low values 1 | locus YML094W, strain GIM5, hits give low values 0.991 | locus YMR219W, strain ESC1, hits give low values 1 | [2] 1.05 | [3] 1 | locus YNL153C, strain GIM3, hits give low values 1.02 | locus YNL298W, strain CLA4 (second series), hits give low values 1.01 | locus YNL322C, strain KRE1, hits give low values 1.01 | locus YNR030W, strain Alg12, hits give low values 1 | [4] 0.996 | [5] 1 | locus YPR135W, strain CTF4, hits give low values 1.07

CC(N)C1CCC(C(=O)Nc2ccncc2)CC1 (configuration not stated)
inactive: locus YAL040C, strain CLN3, hits give low values 0.989 | locus YCL061C, strain MRC1 (second series), hits give low values 1 | locus YDR363W, strain ESC2, hits give low values 0.985 | locus YER002W, strain NOP16, hits give low values 0.987 | [1] 1.02 | [2] 1 | locus YMR307W, strain GAS1, hits give low values 1.02 | [3] 1.01 | locus YNL175C, strain NOP13, hits give low values 0.992 | locus YNL197C, strain WHI3, hits give low values 0.99 | locus YNL224C, strain SQS1, hits give low values 0.993 | locus YOR083W, strain WHI5 (second series), hits give low values 1.05 | [4] 0.987 | [5] 0.996
